# From the supplement of paper PMC8728848
# The entries come from a sample that favours the strongest signals as a whole.
# How the values were obtained:
# Assay in all cases: glycan array binding signal (z-score within array); higher = stronger binding
# Conditions in all cases: glycan notation: IUPAC condensed, linker removed
# [1] = molecular target: Glc(a1-6)Glc(a1-6)Glc(a1-6)Glc
# Method in brief: (§1)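 Glycan array data came from 3228 arrays in the Consortium for Functional Glycomics database, and only arrays with an available protein sequence were kept. Glycan names were put into IUPAC-condensed notation, and columns mapping to the same glycan were averaged. The binding signal is a within-array Z-score, averaged across arrays of one protein sequence run at different concentrations or buffers and across linkers. A negative Z-score can be read as non-binding.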
# [2] = molecular target: GlcNAc(b1-2)Gal(b1-3)GalNAc
# Method in brief: as §1
# [3] = molecular target: GlcNAc(b1-3)Gal(b1-4)GlcNAc(b1-3)Gal(b1-4)GlcNAc(b1-3)Gal(b1-4)GlcNAc(b1-2)Man(a1-3)[GlcNAc(b1-3)Gal(b1-4)GlcNAc(b1-3)Gal(b1-4)GlcNAc(b1-3)Gal(b1-4)GlcNAc(b1-2)Man(a1-6)]Man(b1-4)GlcNAc(b1-4)[Fuc(a1-6)]GlcNAc
# Method in brief: as §1
# [4] = molecular target: GlcNAc(b1-3)Gal(b1-4)GlcNAc(b1-3)Gal(b1-4)GlcNAc(b1-3)Gal(b1-4)GlcNAc(b1-2)[GlcNAc(b1-3)Gal(b1-4)GlcNAc(b1-3)Gal(b1-4)GlcNAc(b1-3)Gal(b1-4)GlcNAc(b1-6)]Man(a1-6)[GlcNAc(b1-3)Gal(b1-4)GlcNAc(b1-3)Gal(b1-4)GlcNAc(b1-3)Gal(b1-4)GlcNAc(b1-2)Man(a1-3)]Man(b1-4)GlcNAc(b1-4)[Fuc(a1-6)]GlcNAc
# Method in brief: as §1
# [5] = molecular target: GlcNAc(b1-3)Gal(b1-4)GlcNAc(b1-3)Gal(b1-4)GlcNAc(b1-3)Gal(b1-4)GlcNAc(b1-3)Gal(b1-4)GlcNAc(b1-2)[GlcNAc(b1-3)Gal(b1-4)GlcNAc(b1-3)Gal(b1-4)GlcNAc(b1-3)Gal(b1-4)GlcNAc(b1-3)Gal(b1-4)GlcNAc(b1-6)]Man(a1-6)[GlcNAc(b1-3)Gal(b1-4)GlcNAc(b1-3)Gal(b1-4)GlcNAc(b1-3)Gal(b1-4)GlcNAc(b1-3)Gal(b1-4)GlcNAc(b1-2)Man(a1-3)]Man(b1-4)GlcNAc(b1-4)[Fuc(a1-6)]GlcNAc
# Method in brief: as §1
# GlcNAc(b1-3)GalNAc = molecular target: GlcNAc(b1-3)GalNAc
# Method in brief: as §1
# GlcNAc(b1-3)Man = molecular target: GlcNAc(b1-3)Man
# Method in brief: as §1
# [6] = molecular target: GlcNAc(b1-3)[GlcNAc(b1-6)]GalNAc
# Method in brief: as §1
# [7] = molecular target: GlcNAc(b1-4)GlcNAc(b1-4)GlcNAc(b1-4)GlcNAc(b1-4)GlcNAc(b1-4)GlcNAc
# Method in brief: as §1
# Kdn(a2-3)Gal(b1-3)GlcNAc = molecular target: Kdn(a2-3)Gal(b1-3)GlcNAc
# Method in brief: as §1
# Man(a1-2)Man(a1-3)Man = molecular target: Man(a1-2)Man(a1-3)Man
# Method in brief: as §1
# [8] = molecular target: Neu5Ac(a2-3)Gal(b1-4)GlcNAc(b1-2)Man(a1-3)[Neu5Ac(a2-3)Gal(b1-4)GlcNAc(b1-2)Man(a1-6)]Man(b1-4)GlcNAc(b1-4)GlcNAc
# Method in brief: as §1
# [9] = molecular target: Neu5Ac(a2-3)Gal(b1-4)GlcNAc(b1-3)Gal(b1-3)GlcNAc
# Method in brief: as §1
# [10] = molecular target: Neu5Ac(a2-3)Gal(b1-4)GlcNAc(b1-3)Gal(b1-4)GlcNAc
# Method in brief: as §1
# [11] = molecular target: Neu5Ac(a2-3)Gal(b1-4)GlcNAc(b1-3)GalNAc
# Method in brief: as §1
# [12] = molecular target: Neu5Ac(a2-3)Gal(b1-4)[Fuc(a1-3)]GlcNAc(b1-6)[Gal(b1-3)]GalNAc
# Method in brief: as §1
# [13] = molecular target: Neu5Ac(a2-3)[GalNAc(b1-4)]Gal(b1-4)GlcNAc(b1-3)GalNAc
# Method in brief: as §1
# [14] = molecular target: Neu5Ac(a2-6)Gal(b1-3)GlcNAc(b1-3)[Gal(b1-4)GlcNAc(b1-6)]Gal(b1-4)Glc
# Method in brief: as §1
# [15] = molecular target: Neu5Ac(a2-6)Gal(b1-4)GlcNAc(b1-3)Gal(b1-4)GlcNAc(b1-3)Gal(b1-4)GlcNAc
# Method in brief: as §1
# [16] = molecular target: Neu5Ac(a2-6)Gal(b1-4)GlcNAc(b1-3)Gal(b1-4)GlcNAc(b1-3)Gal(b1-4)GlcNAc(b1-2)Man(a1-3)[Neu5Ac(a2-6)Gal(b1-4)GlcNAc(b1-3)Gal(b1-4)GlcNAc(b1-3)Gal(b1-4)GlcNAc(b1-2)Man(a1-6)]GalNAc
# Method in brief: as §1
# [17] = molecular target: Neu5Ac(a2-6)Gal(b1-4)GlcNAc(b1-3)Gal(b1-4)GlcNAc(b1-3)[Neu5Ac(a2-6)Gal(b1-4)GlcNAc(b1-3)Gal(b1-4)GlcNAc(b1-6)]GalNAc
# Method in brief: as §1
# [18] = molecular target: Neu5Ac(a2-6)Gal(b1-4)GlcNAc(b1-6)[Gal(b1-3)GlcNAc(b1-3)]Gal(b1-4)Glc
# Method in brief: as §1
# [19] = molecular target: Neu5Ac(a2-6)GalNAc(b1-4)GlcNAc
# Method in brief: as §1
# [20] = molecular target: Neu5Ac(a2-8)Neu5Ac(a2-3)Gal(b1-4)GlcNAc
# Method in brief: as §1
# [21] = molecular target: Neu5Ac(a2-8)Neu5Ac(a2-8)Neu5Ac
# Method in brief: as §1
# [22] = molecular target: Neu5Gc(a2-3)Gal(b1-4)GlcNAc(b1-3)Gal(b1-4)GlcNAc(b1-2)Man(a1-3)[Neu5Gc(a2-3)Gal(b1-4)GlcNAc(b1-3)Gal(b1-4)GlcNAc(b1-2)Man(a1-6)]Man(b1-4)GlcNAc(b1-4)GlcNAc
# Method in brief: as §1
binder,measurement,setting,value
PkBDPgamma (Plasmodium knowlesi) (protein) SAINQIFLQNNVMDKCNDKRKRGERDWDCPTEKDVCIPDRRYQLCMMEITNLVDTDTHFHSDIIFRKSYSRRRLIYDVGGRGDLLLKKYNNVYSEDLCKDIKWSLQDFGDIIMGTDMEGIGYSLVVQNNLRSIFGTGTSAELDRKKWWNDHKKDIWKAMILSVKEKNRYSAWNCKEDVQIKVEPQIYRWIREWGRDYMSEFREQRRKLNEKCEDKLYYSTMLICTLPPCNNACKSYDEWITGKKKQWDVLSTKFSSVKKAQKIETENIARAYDILKQELNGFNEVTFENEINKRDKLYNYFCVCIVQEARKNTQENVKNVGSGVESKAPSSNPINEAVKSSSGEGKVQEDSAHRSVNEGEGKSSTNEADPGSQPGAAASGGGSGGGTGGGVDLAPQMLRELQETNAALQDVRELLRQQVKEITFLKNTVMECDACGGPLDRNLPPLAPLGPTGGWSHPQFEK,glycan array binding signal (z-score),[1],0.897
same,glycan array binding signal (z-score),[2],-0.401
same,glycan array binding signal (z-score),[3],0.128
same,glycan array binding signal (z-score),[4],-0.196
same,glycan array binding signal (z-score),[5],2.27
same,glycan array binding signal (z-score),GlcNAc(b1-3)GalNAc,-0.356
same,glycan array binding signal (z-score),GlcNAc(b1-3)Man,-0.084
same,glycan array binding signal (z-score),[6],-0.331
same,glycan array binding signal (z-score),[7],-0.371
same,glycan array binding signal (z-score),Kdn(a2-3)Gal(b1-3)GlcNAc,-0.196
same,glycan array binding signal (z-score),Man(a1-2)Man(a1-3)Man,-0.276
same,glycan array binding signal (z-score),[8],0.46
same,glycan array binding signal (z-score),[9],-0.241
same,glycan array binding signal (z-score),[10],0.522
same,glycan array binding signal (z-score),[11],-0.073
same,glycan array binding signal (z-score),[12],0.362
same,glycan array binding signal (z-score),[13],-0.323
same,glycan array binding signal (z-score),[14],-0.324
same,glycan array binding signal (z-score),[15],0.015
same,glycan array binding signal (z-score),[16],0.405
same,glycan array binding signal (z-score),[17],0.922
same,glycan array binding signal (z-score),[18],1.24
same,glycan array binding signal (z-score),[19],-0.045
same,glycan array binding signal (z-score),[20],0.25
same,glycan array binding signal (z-score),[21],-0.324
same,glycan array binding signal (z-score),[22],20.7
